Experimental data: PubChem BioAssay AID651956 (Broad Institute, 2012)
Measured potencies and affinities stand elsewhere. Inconclusive results are not listed. A number with no mark means an inactive call.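 Rule for the calls: active = in every test run, a fitted half-maximal concentration for signal decrease at or below twice the highest tested concentration; inconclusive = runs disagree, flat 30 to 70% decrease, or poor fit; inactive = the rest.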

Test: miR-122 activators in hepatoma reporter cells, dose response, cell-based, Huh7 psiCHECK-miR122, Renilla luciferase, cherry-picked (AID 651956);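 note: Renilla luciferase from a miR-122 sensor reporter so lower signal means miR-122 activation; 0% = median neutral control wells and -100% = median positive control wells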
Conditions: 48 h; series mostly up to 35 µM; activity change, negative = signal decrease: at the top concentration

SMILES | activity change, negative = signal decrease
CCCC(=O)Nc1ccc2c(c1)C(=O)N(C)[C@@H]1CC[C@H](CC(=O)NCCOC)O[C@H]1CO2 | 57.9%
Cc1[nH]c(=O)c(C#N)cc1-c1ccccc1 | -28.5%
COC(=O)C[C@@H]1CC[C@@H]2[C@@H](COc3ccc(NC(=O)Nc4cccc(C#N)c4)cc3C(=O)N2C)O1 | 27.5%
CCC(=O)N1[C@H](CO)[C@@H](c2ccccc2)[C@H]1CN(C(C)C)S(C)(=O)=O | -18.1%
CC(C)C(=O)Nc1ccc2c(c1)C(=O)N(C)[C@@H]1CC[C@@H](CC(=O)N[C@H](C)c3ccccc3)O[C@@H]1CO2 | -36.3%
CCC(=O)N1[C@H](CN(C)C(C)=O)[C@H](c2ccc(-c3cccnc3)cc2)[C@@H]1CO | -27.9%
CO[C@@H]1CN(C)C(=O)c2cc(NC(=O)NC(C)C)ccc2OC[C@H](C)N(Cc2cncnc2)C[C@H]1C | 40.5%
CNC(=O)C[C@@H]1CC[C@@H]2[C@@H](COc3ccc(NC(=O)c4ccccc4OC)cc3C(=O)N2C)O1 | 124%
CCNC(=O)C[C@H]1CC[C@H]2[C@@H](COc3ccc(NC(=O)c4ccccc4)cc3C(=O)N2C)O1 | 36.5%
COc1ccc(NC(=O)N(C)C[C@@H]2Oc3cc(C#CCC(C)C)ccc3S(=O)(=O)N([C@@H](C)CO)C[C@@H]2C)cc1 | -12.5%
CN1C(=O)c2cc(NC(=O)Cc3ccccc3)ccc2OC[C@H]2O[C@H](CC(=O)O)CC[C@H]21 | 377%
COC(=O)c1nn(-c2ccccc2)c(Sc2ccc(Cl)cc2)c1/C=N/O | 94.2%
COc1ccc2c(c1)C(C)=CC(C)(C)N2C(=O)CNCc1ccc2c(c1)OCO2 | -43.5%
COc1ccc2[nH]c(=O)c(COC(=O)c3ccco3)cc2c1 | 71.3%
CCN(C[C@H]1N[C@H](CO)[C@H]1c1ccc(C2=CCCC2)cc1)C(=O)c1cccnc1 | 60.6%
C[C@H]1CN([C@@H](C)CO)S(=O)(=O)c2ccc(C#Cc3ccccc3F)cc2O[C@@H]1CN(C)C(=O)c1ccc2c(c1)OCO2 | -132%
CC(C)CC#Cc1ccc2c(c1)O[C@H](CN(C)C(=O)c1cnccn1)[C@H](C)CN([C@H](C)CO)S2(=O)=O | -63.4%
C/C=C/c1ccc([C@@H]2[C@@H](CN(C(=O)COC)C(C)C)N(C(C)=O)[C@H]2CO)cc1 | -16.7%
CNC(=O)c1nc(C)n(-c2cc(Cl)cc(Cl)c2)n1 | 104%
CN(C[C@H]1[C@H](c2ccccc2)[C@@H](CO)N1CC1CC1)C(=O)c1cccc(F)c1 | 105% [at 30 µM]

SMILES | activity change, negative = signal decrease
CN(C)CCCNC(=O)C[C@H]1CC[C@H]2[C@H](COc3ccc(NS(C)(=O)=O)cc3C(=O)N2C)O1 | -3.73%
O=C(N[C@H]1CC[C@H](CCn2cc(C3(O)CCCC3)nn2)O[C@H]1CO)c1ccccc1F | -22.4%
COCC(=O)N1[C@H](CO)[C@@H](c2ccccc2)[C@H]1CNC(=O)c1ccccn1 | 15.5%
CN1C(=O)c2cc(NC(=O)c3cccs3)ccc2OC[C@@H]2O[C@H](CC(=O)NCC(F)(F)F)CC[C@H]21 | -19.1%
CCC(=O)N1[C@H](CO)[C@H](c2ccccc2)[C@@H]1CN(C(C)C)S(C)(=O)=O | 113%
COCC(=O)Nc1ccc2c(c1)C(=O)N(C)[C@@H]1CC[C@@H](CC(=O)NC3CCCC3)O[C@@H]1CO2 | 13.2%
C/C=C/c1ccc([C@H]2[C@@H](CO)N(Cc3ccccn3)[C@H]2CNC(C)=O)cc1 | -24.4%
COc1cccc(NC(=O)C[C@@H]2CC[C@@H]3[C@@H](COc4ccc(NS(=O)(=O)c5cccc(F)c5)cc4C(=O)N3C)O2)c1 | -18.3%
COc1cccc(CNC(=O)C[C@@H]2CC[C@H]3[C@H](COc4ccc(NC(C)=O)cc4C(=O)N3C)O2)c1 | 215%
CC(C)NC(=O)N(C)C[C@H]1Oc2cc(C#C[C@H](C)O)ccc2S(=O)(=O)N([C@@H](C)CO)C[C@H]1C | 67.8%
COCC(=O)Nc1ccc2c(c1)C(=O)N(C)[C@@H]1CC[C@H](CC(=O)NCCCN(C)C)O[C@H]1CO2 | -2.91%
CNC(=O)C[C@@H]1CC[C@@H]2[C@H](COc3ccc(NC(=O)NC(C)C)cc3C(=O)N2C)O1 | 128%
CN(C(=O)c1ccccc1Cl)C1CCCCC1 | -12.7%
Cc1cc(C)cc(NC(=O)c2ccc(CSc3nnc(C)s3)cc2)c1 | -31.2%
COc1cccc(CNC(=O)C[C@@H]2CC[C@@H]3[C@H](COc4ccc(NC(C)=O)cc4C(=O)N3C)O2)c1 | 14.2%
COc1ccccc1CNc1nc(Nc2ccccc2Cl)c2sccc2n1 | 21.4%
CNc1nc(NCC2CCCCC2)c2sccc2n1 | -42%
CC(C)C(=O)Nc1ccc2c(c1)C(=O)N(C)[C@H]1CC[C@H](CC(=O)NCCc3ccccc3)O[C@H]1CO2 | 182%
CCOc1cc(-c2nccc3cc(OC)c(OC)cc23)cc(OCC)c1OCC | 39.5%
